Assay outcomes (PubChem BioAssay)
This is a sample that favours compounds with a hit; in the whole collection about 7.7% have one here.
PD-1 reverse act = activators reversing PD-1 mediated T-cell inhibition. primary human CD4 T cells, PD-L1 beads, CellTiter-Glo 96 h. activation, % (no concentration beside the values). 29,000 tested, under 10 active. AID 2316; call rule not given here
NOMO-1 viab = STK33 inhibitor candidate reducing NOMO-1 cell viability. inhibition, % (concentration not given with the values). AID 2330. NOMO-1 AML viability, CellTiter-Glo luminescence, 72 h. 37,000 tested, 7.5% active; in the data active = inhibition above about 80%; inconclusive = no clear call, values can overlap the other calls
Shh pathway inh = Sonic Hedgehog pathway inhibition | Shh-LIGHT2 Gli-luciferase reporter, 30 h | inhibition, % (no concentration beside the values) | 22,000 tested, 2.1% active | AID 2313;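 active = mean inhibition across valid replicates above about 65%, limit read from the data; inconclusive = mean under the limit, yet half or more replicates past it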;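 also: pathway switched on by Shh-conditioned medium diluted 1 in 25 in low serum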
Large screens that a line does not name were inactive.

CCN1C(=O)/C(=C2\SC(=S)N(c3ccc(OC)cc3)C2=O)c2ccccc21	none (no result: Shh pathway inh)
Cn1nnnc1SCC(=O)Nc1ncccn1	none (no result: Shh pathway inh)
O=C(O)COc1ccc(Cl)cc1C1C2=C(CCCC2=O)NC2=C1C(=O)CCC2	none (no result: Shh pathway inh)
CCn1c(SCC(=O)Nc2cccc(F)c2)nnc1-c1ccc(Cl)cc1Cl	none (no result: PD-1 reverse act, Shh pathway inh)
C[C@H]1CN([C@@H](C)CO)C(=O)Cc2cc(NS(=O)(=O)c3ccc(Cl)cc3)ccc2O[C@@H]1CN(C)CC1CC1	none (no result: PD-1 reverse act)
O=C1c2ccccc2C(=O)N1CSc1nc2ccccc2s1	none
O=C(COc1cccc([N+](=O)[O-])c1)Nc1cccc(I)c1	none (no result: Shh pathway inh)
Cc1ccc(S(=O)(=O)Nc2ccc3c(c2)C(=O)N([C@H](C)CO)C[C@@H](C)[C@H](CN(C)Cc2ccc(-c4ccccc4)cc2)O3)cc1	NOMO-1 viab 111
CCC(C)C1NC(=O)C(CC(C)C)NC(=O)C(CC(=O)O)NC(=O)C(C(C)C)NC(=O)C(CC(C)C)NC(=O)C(CC(C)C)NC(=O)C(CCC(N)=O)NC(=O)CC(CCCCCCCCCC(C)C)OC1=O (configuration not stated)	Shh pathway inh 77 (no result: PD-1 reverse act, NOMO-1 viab)
O=C1/C(=C/c2ccccn2)CC/C1=C\c1ccccn1	NOMO-1 viab 134.7 (no result: Shh pathway inh)
Cc1ccc(S(=O)(=O)Nc2ccc3c(c2)CC(=O)N([C@@H](C)CO)C[C@@H](C)[C@@H](CN(C)Cc2ccc(-c4ccccc4)cc2)O3)cc1	NOMO-1 viab 123.8
COc1ccc(C(=O)O[C@H]2CC(C)=CCC3(C)CC[C@@](O)(C(C)C)[C@H]23)cc1 (some centres not stated)	none
C[C@@H]1CCCCO[C@@H](CN(C)C)[C@@H](C)CN([C@H](C)CO)C(=O)c2cc(NC(=O)Nc3ccccc3)ccc2O1	NOMO-1 viab 108
C[C@@H]1CCCCO[C@@H](CN(C)Cc2ccc(Cl)c(Cl)c2)[C@@H](C)CN([C@H](C)CO)C(=O)c2cc(NC(=O)Nc3cccc4ccccc34)ccc2O1	none
C[C@H](CO)N1C[C@H](C)[C@H](CN(C)Cc2ccc(C(=O)Nc3ccccc3N)cc2)Oc2ccc(N(C)C)cc2C1=O	NOMO-1 viab 111 (no result: Shh pathway inh)
C[C@H]1CN([C@@H](C)CO)C(=O)c2cccc(NC(=O)c3nc4ccccc4s3)c2O[C@H]1CN(C)Cc1ccccc1	none
C[C@H]1CN([C@@H](C)CO)C(=O)c2cccc(NC(=O)C3CCCCC3)c2O[C@@H]1CN(C)Cc1ccc(Oc2ccccc2)cc1	NOMO-1 viab 85.8 (no result: PD-1 reverse act)
C[C@H]1CN([C@@H](C)CO)C(=O)c2cc(NC(=O)Cc3cn(C)c4ccccc34)ccc2O[C@@H]1CN(C)Cc1ccc(Oc2ccccc2)cc1	NOMO-1 viab 94 (no result: PD-1 reverse act, Shh pathway inh)
O=C(CCCCCC/C=C/c1ccc2c(c1)OCO2)N1CCCCC1	none
COC(=O)c1cc(OC)c(OC)cc1NC(=O)COc1cc(Cl)c(Cl)cc1Cl	NOMO-1 viab inconclusive (no result: Shh pathway inh)
CCCNC(=O)Nc1ccc(N2CCC(C(F)(F)F)CC2)nc1	none
O=CN/C=C\c1ccc(O)cc1	none
C[C@@H]1CN([C@H](C)CO)C(=O)c2cccc(NC(=O)Nc3cccc4ccccc34)c2O[C@@H]1CN(C)Cc1ccc(-c2ccccc2)cc1	NOMO-1 viab 106.9
Cc1noc(C)c1NC(=O)Nc1cccc2c1O[C@H](CN(C)Cc1ccc(-c3ccccc3)cc1)[C@@H](C)CN([C@H](C)CO)C2=O	NOMO-1 viab 111.1
C[C@H]1CN([C@@H](C)CO)C(=O)Cc2cc(NC(=O)CCCN(C)C)ccc2O[C@H]1CN(C)Cc1ccc(Oc2ccccc2)cc1	none (no result: PD-1 reverse act)
C[C@@H]1CN([C@@H](C)CO)C(=O)c2cccc(NC(=O)C3CCCCC3)c2O[C@@H]1CN(C)Cc1ccc(-c2ccccc2)cc1	none (no result: PD-1 reverse act)
c1ccc(CSc2nccc(-c3ccc4c(c3)CCO4)n2)cc1	none
COc1ccc(OC)c(C(C)NC(=O)Nc2ccc([N+](=O)[O-])cc2OC)c1 (configuration not stated)	none (no result: Shh pathway inh)
C[C@H](CO)N1C[C@H](C)[C@H](CN(C)Cc2ccc(Cl)c(Cl)c2)Oc2c(NC(=O)Nc3ccccc3)cccc2C1=O	none
C[C@@H]1CN([C@@H](C)CO)C(=O)c2cc(NC(=O)Cc3cn(C)c4ccccc34)ccc2O[C@@H]1CN(C)Cc1ccc(Oc2ccccc2)cc1	NOMO-1 viab 114 (no result: PD-1 reverse act, Shh pathway inh)
CCOC(=O)/C(=C\Nc1ccc(F)c(Cl)c1)S(=O)(=O)c1ccc(Cl)cc1	none (no result: Shh pathway inh)
COc1ccc(/C=C/C(=O)NC(C)(C)C)cc1	none
C[C@@H]1CCCCO[C@H](CN(C)Cc2ccncc2)[C@@H](C)CN([C@H](C)CO)C(=O)c2cc(NC(=O)Nc3ccc(F)cc3)ccc2O1	none (no result: Shh pathway inh)
CCCCC[C@H](CC(=O)NO)C(=O)N[C@H](C(=O)N1CCC[C@H]1CO)C(C)C	NOMO-1 viab 107 (no result: PD-1 reverse act)
C[C@H]1CN([C@@H](C)CO)C(=O)Cc2cc(NC(=O)CCCCCC(=O)Nc3ccccc3N)ccc2O[C@H]1CN(C)Cc1ccc(Oc2ccccc2)cc1	NOMO-1 viab 140 (no result: Shh pathway inh)
c1cc(-c2nn[nH]n2)ccc1OCc1nn[nH]n1	none (no result: Shh pathway inh)
Cc1cc(=O)oc2cc(OC3OC(CO)C(O)C(O)C3O)ccc12 (configuration not stated)	none
